Assay outcomes: PubChem BioAssay, National Center for Advancing Translational Sciences (NCATS)
This is a sample that favours compounds with a hit; in the whole collection about 21% have one here.
DT40 TDP1 no CPT: qHTS for Inhibitors of human tyrosyl-DNA phosphodiesterase 1 (TDP1): qHTS in cells in absence of CPT. DT40 Tdp1-/- hTDP1 cells, no CPT, ATP luminescence, 48 h. actives 15% (n = 420,000). Potency, µM (highest dose often 46.2 µM), usual class: inhibitors; note: nearly all actives have a fitted effect of over 55% in size
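Camptothecin absent (DMSO only). Human TDP1-complemented DT40 knockout cells, 400 cells/well, 37 °C for minimum 48 hr; ATP measured via CellTiter-Glo, 30 min dark incubation, luminescence.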
IL-1B inflam inh: blocks inflammasome-driven IL-1 beta release; THP-1 LPS/ATP IL-1B secretion, AlphaLISA, 16 h; stronger effect = lower value; actives 4.7% (n = 360,000); activity change, % at 57.5 µM; in the data active = activity change below about -50%; inconclusive = mostly about -30% to -49%
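THP-1 cells pretreated 1 hr with compounds (up to 57.5 uM final), then stimulated with LPS (250 ng/mL final) plus ATP (1.25 mM final); secreted IL-1B measured by AlphaLISA after 16 hr, decreased signal indicating inhibition.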
DT40 TDP1 CPT: DT40-hTDP1 cell growth loss with CPT; chicken DT40 Tdp1-/-;hTDP1 cells + 20 nM CPT, ATP luminescence, 48 h; Potency, µM (series often up to 46.2 µM), usual class: inhibitors; actives 12% (n = 420,000); AID 686979; note: nearly all actives have a fitted effect of over 55% in size
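Chicken DT40 Tdp1-/- cells stably complemented with human TDP1 were seeded at 400 cells/well in medium containing 20 nM camptothecin, exposed to pin-transferred compounds, and grown at 37 °C for at least 48 hr. Viability was read as ATP luminescence.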
RORgamma inh: ROR gamma (mouse) transcription inhibition; P51450; Drosophila S2 Gal4-RORgamma UAS-luciferase reporter, 20 h; Potency, µM (top dose mostly 53.6 µM), hits mostly inhibitors; actives 5.4% (n = 310,000); note: nearly all actives have a fitted effect of over 60% in size
Target sequence (P51450 whole entry, looked up, the tested form may be a part): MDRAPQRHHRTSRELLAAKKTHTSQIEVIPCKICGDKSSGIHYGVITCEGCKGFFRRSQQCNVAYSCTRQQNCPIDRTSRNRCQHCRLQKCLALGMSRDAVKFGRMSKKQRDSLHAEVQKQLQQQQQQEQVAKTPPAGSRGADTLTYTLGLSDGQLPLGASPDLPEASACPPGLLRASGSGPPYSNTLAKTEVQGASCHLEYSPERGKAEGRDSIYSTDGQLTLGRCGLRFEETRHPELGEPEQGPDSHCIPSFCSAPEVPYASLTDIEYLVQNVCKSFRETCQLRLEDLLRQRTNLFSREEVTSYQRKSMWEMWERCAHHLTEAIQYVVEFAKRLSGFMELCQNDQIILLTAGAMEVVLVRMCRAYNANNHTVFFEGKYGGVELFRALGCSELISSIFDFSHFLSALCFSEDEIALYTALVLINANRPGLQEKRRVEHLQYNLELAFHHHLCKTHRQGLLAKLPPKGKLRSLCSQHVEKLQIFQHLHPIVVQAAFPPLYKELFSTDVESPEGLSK
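Drosophila S2 cells stably expressing Gal4-DBD/mouse RORγ fusion under metallothionein promoter plus UAS-luciferase; compound 1 h, then 700 uM CuSO4 induction for 20 h at ambient temperature; inhibition read as reduced luminescence.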
ELG1 DNA repair: inhibitors of ELG1-dependent DNA repair in HEK293T cells | HEK293T ELG1-luciferase reporter, luminescence, 16 h; DNA damage induced by 5-fluorouridine | Potency, µM (highest dose often 46.1 µM), hits mostly inhibitors | actives 2.3% (n = 330,000); note: nearly all actives have a fitted effect of over 55% in size
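HEK293T cells expressing luciferase-tagged ELG1 (2,000/well) received 5-Fluorouridine plus compound or DMSO for 16 hr at 37 °C. Luciferase was read by ONE-Glo luminescence after 30 min at room temperature.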
VP16 counter: Gal4-VP16 reporter inhibition counter-screen; actives 3.5% (n = 310,000); Potency, µM (doses to about 53.6 µM), usual class: inhibitors; AID 2546; Drosophila S2 Gal4-VP16 UAS-luciferase, luminescence, 20 h;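 note: Gal4-VP16 expression switched on by copper sulfate through the metallothionein promoter; nearly all actives have a fitted effect of over 50% in size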
A number is an active result; 0 = inactive; ? = inconclusive; - = not tested or not shown; [ ] = another dose, or the depositor's remark. Unless noted, calls come from the whole dose curve; as a rule, active = well fitted curve in the direction sought with a large enough effect; inconclusive = small, poorly fitted or top-dose-only effect, or another doubt; inactive = no such curve, though single readings can be large; an effect the other way counts as inactive or inconclusive.

SMILES	DT40 TDP1 no CPT	IL-1B inflam inh	DT40 TDP1 CPT	RORgamma inh	ELG1 DNA repair	VP16 counter
Cc1cc(C)c(NC(=S)N(CCN(C)C)C(C)c2cccnc2)c(C)c1 (stereo not drawn)	0	0	0	0	0	0[10 µM]
CCOc1ccc2nc(NC(NC(=O)CC)(C(=O)OC)C(F)(F)F)sc2c1 (stereo not drawn)	0	0	0	0	0	0
COc1ccc(/C=N/NC(=O)c2nn(-c3ccc(C)c(C)c3)c(=O)c3ccccc23)cc1	3.26µM	0	9.2µM	0	0	0
O=C(NC(=S)Nc1ccc(Oc2ccccc2)cc1)c1ccc(Cl)cc1	23µM	-54	?	8.9µM	0	?
COc1cc(NC(=O)c2ccc(F)cc2)c(OC)cc1NC(=O)CN1CCCCC1	16µM	-68	?	0	?	0
COCCCNc1ncnc2c1cnn2-c1ccc(F)cc1	5.8µM	-	5.2µM	-	-	-
CSc1nc2c([nH]1)c(=S)n(C)c(=O)n2C	5.2µM	0	5.8µM	-	-	-
CC(=O)C1=C(C)OC2(O)c3ccccc3C(=O)C12O (stereo not drawn)	18µM	0	?	0	0	0
CCc1ccc(N2CCn3c2nc2c3c(=O)n(C/C=C/c3ccccc3)c(=O)n2C)cc1	0	-	0	-	-	-
COc1ccc(-c2[nH]ncc2CNC(C)c2ccccc2Cl)cc1F (stereo not drawn)	23µM	0	16µM	0	0	0
O=C(NCc1ccncc1)C(=O)NCC1OCCN1S(=O)(=O)c1ccccc1 (stereo not drawn)	0	0	0	-	-	-
COc1ccc(NC(=O)CCNC(=O)c2ccco2)c(OC)c1	0	0	0	0	0	0
CCN(CC)S(=O)(=O)c1ccc(N2CCOCC2)c(NC(=O)CC23CC4CC(CC(Br)(C4)C2)C3)c1	0	0	0	0	9.2µM	0
COc1ccc(Nc2nc(N)nc(CSc3nc(C)cc(C)n3)n2)cc1	?	0	0	0	0	0
O=C(CCCn1c(=S)[nH]c2ccsc2c1=O)Nc1ccc2c(c1)OCO2	0	0	0	13µM	0	0
CNc1cc(-c2cc(OC)ccc2OC)ncn1	0	0	0	-	-	-
COc1ccc(CN2C(=O)CN(S(C)(=O)=O)CC2(C)C(=O)Nc2ccc3c(c2)OCCO3)cc1OC (stereo not drawn)	0	0	0	-	-	-
COc1ccc2c(C)cc(N3CCN(c4ccc(F)cc4)CC3)nc2c1	?	0	?	0	?	0
COCC(=O)N(CCN(C)C)Cc1cc2cc3c(cc2nc1Cl)OCO3	0	0	0	0	?	0
Cc1cnc(CNc2ncnc3ccc(-c4ccccc4C)cc23)cn1	?	-	16µM	0	-	0
N=C(N)SCc1ccc(Cl)c2ccccc12	?	-101	?	-	-	-
CC1CN(c2nn3c(=O)c4ccccc4nc3c3ccccc23)CC(C)O1 (stereo not drawn)	5.8µM	-63.2	8.2µM	0	?	0
Cc1ccc(C(=O)Nc2ccc3c(c2)OCO3)cc1S(=O)(=O)N1CCOCC1	0	0	0	0	?	0
CC(=O)c1sc(NC(=O)c2cc3c(C)nn(-c4ccccc4)c3s2)nc1C	0	0	0	0	0	0
CCOC(=O)c1[nH]c2ccc(OC)cc2c1NC(=O)C(C)N1CCC2(CC1)OCCO2 (stereo not drawn)	-	-	-	0	0	0
SMILES	DT40 TDP1 no CPT	IL-1B inflam inh	DT40 TDP1 CPT	RORgamma inh	ELG1 DNA repair	VP16 counter
CN1CCN(c2ncc3nc(CCc4ccccc4)c(=O)n(C4CC4)c3n2)CC1	?	-	?	?	-	0
COC(=O)N1CCC[C@@]2(CCN(C(=O)Nc3cccc(F)c3)C2)C1	0	-	0	0	-	0
O=C(NCC(c1cccnc1)N1CCN(c2ccccc2F)CC1)c1ccco1 (stereo not drawn)	23µM	0	?	0	0	0
NC(=O)SCC(=O)Nc1cccc(Cl)c1	?	-62	?	10µM	0	?
CN1CCN(C(c2ccccc2)c2sc3nc(-c4ccco4)nn3c2O)CC1 (stereo not drawn)	0	-	0	-	-	-
O=C(NNC(=O)C(O)(c1ccccc1)c1ccccc1)C1CC1	0	0	0	0	0	0
CCOC(=O)c1cccc(NC(=O)COc2ccc3c(C)cc(=O)oc3c2)c1	0	-	0	-	-	-
CCN(CC)CCNC(=O)c1ccc(-c2nc(CS(=O)(=O)c3ccc(C)cc3)c(C)o2)cc1	0	-	0	-	-	-
COc1ccccc1NC(=O)NNC(=O)c1ccc2c(c1)NC(=O)C(C)(C)O2	?	0	23µM	0	0	0
O=C(NCc1ccccc1Cl)c1ccc2nc[nH]c2c1	?	0	0	0	0	0
COc1cccc(N2CCN(CC(=O)Nc3nnc(-c4ccccc4)s3)CC2)c1	21µM	0	23µM	0	?	0
COc1ccc(NC(=O)N2CCN(c3cccc(C(F)(F)F)c3)CC2)cc1	7.31µM	0	2.06µM	0	0	0
Nc1c(C(=O)Nc2ccc3c(c2)OCCO3)nnn1Cc1cccc(Br)c1	23.1µM	-51.3	?	-	?	-
COc1cc(-c2nnc(CSc3nnc(Nc4ccc(C(C)C)cc4)s3)o2)cc(OC)c1OC	5.8µM	0	5.8µM	0	6.51µM	0
CO/N=C(\C)CCN1CCc2nc(-c3ccccc3)c(-c3ccccc3)cc2C1	-	-	-	0[10 µM]	-	0[10 µM]
Cc1cn(C2CC3OCC(NC(=O)C(NC(=O)OC(C)(C)C)C(C)OCc4ccccc4)C3O2)c(=O)[nH]c1=O (stereo not drawn)	-	-	-	0	-	0
O=C(CCCn1c(=O)c2ccccc2n(Cc2cccc(Cl)c2)c1=O)NCCc1ccc(Cl)cc1	18µM	-	?	-	-	-
CCOC(=O)CSc1nc(-c2ccc(C)cc2C)cc(-c2ccccc2)c1C#N	0	-	0	-	-	-
COc1ccc(-c2noc(CCC(=O)Nc3cc(OC)ccc3OC)n2)cc1	20.6µM	0	0	0	?	0
COc1cccc(C(c2sc3nc(-c4ccco4)nn3c2O)N2CCC(O)CC2)c1 (stereo not drawn)	0	-	0	-	-	-
